The nature of experiment [1]: ATG_NFI_CIS: Attagene CIS-FACTORIAL HepG2 Assay for human Nuclear Factor I (NFI) (AID 2282989). The conditions noted are these: HepG2 cis-regulatory reporter, NFI response element transcription; actives raise or lower the signal. Put shortly: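 Read-out: reporter mRNA via RT-PCR plus capillary electrophoresis with fluorescence detection. Transiently transfected HepG2 (endogenous TF activity on cis promoters), 24 h compound exposure; gain or loss of signal fitted against DMSO.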

Experiment [2] has as its target Myc proto-oncogene protein (Homo sapiens) (UniProt P01106). Nature of the experiment: ATG_Myc_CIS: Attagene CIS-FACTORIAL HepG2 Assay for human Myelocytomatosis (Myc) Proto-Oncogene Transcription Factor (AID 2282990). The conditions noted are these: HepG2, Attagene cis-reporter transcription factor activity; actives raise or lower the signal. The method, boiled down:
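Transiently transfected HepG2 cells bearing cis-promoter reporter units for endogenous transcription factors; 24 h exposure. Reporter mRNA measured by RT-PCR, 6-FAM primer extension, HpaI cut and capillary electrophoresis; bidirectional fit relative to DMSO.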

Experiment [3] can be described thus: ATG_NF_kB_CIS: Attagene CIS-FACTORIAL HepG2 Assay for human Nuclear Factor Kappa B (NF-kB) (AID 2282991). The conditions noted are these: HepG2 Attagene cis-factorial NF-kB reporter mRNA; actives raise or lower the signal. The method, boiled down:
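Read-out: reporter transcript levels quantified by RT-PCR plus capillary electrophoresis of 6-FAM-labelled, HpaI-cut fragments. Transfected HepG2 cells, 24 h compound exposure, endogenous NF-kB-driven cis element; gain or loss scored versus DMSO.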

A short description of experiment [4]: ATG_NRF2_ARE_CIS: Attagene CIS-FACTORIAL HepG2 Assay for human Nuclear Factor Erythroid 2 Related Factor 2 (NFR2) response to Antioxidant Response Elements (ARE) (AID 2282992).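 As to AC50: reporter mRNA level measured by RT-PCR and capillary electrophoresis fluorescence.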 Conditions: HepG2 Attagene ARE/NRF2 reporter, transcription factor activity; actives raise or lower the signal. The method, boiled down:
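Endogenous transcription factor activity in human liver HepG2 cells is tracked via a cis-element-driven reporter within a multiplexed set. mRNA induction is read by RT-PCR and capillary electrophoresis after 24 h, with DMSO as baseline.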

Experiment [5] is described as follows: ATG_Oct_MLP_CIS: Attagene CIS-FACTORIAL HepG2 Assay for human Octamer-Binding Transcription Factor (Oct) (AID 2282993). Conditions: HepG2 Attagene cis-factorial Oct reporter, mRNA; actives raise or lower the signal. Put shortly: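 Read-out: reporter mRNA via RT-PCR plus capillary electrophoresis of 6-FAM-labelled fragments. Transiently transfected HepG2, 24 h exposure, endogenous TF activity on cis elements. Gain or loss of signal fitted relative to DMSO.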

Experiment [6] deals with human Peroxisome Proliferator-activated Receptor delta (PPARd), PPARD (gene 5467) (UniProt Q03181). Nature of the experiment: ATG_PPARd_TRANS: Attagene TRANS-FACTORIAL HepG2 Assay for human Peroxisome Proliferator-activated Receptor delta (PPARd) (AID 2283002; active = hit-call score of the fitted dose curve at least 0.9, where 1 is the maximum). Put shortly:
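HepG2 cells transiently transfected with GAL4-UAS multiplexed reporter units driven by exogenous chimeric NR-GAL4 proteins; 24 h compound exposure. Reporter mRNA measured by RT-PCR, 6-FAM primer extension, HpaI digestion and capillary electrophoresis; gain of signal fitted relative to DMSO.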

Experiment [7] addresses human Retinoic Acid Receptor beta (RARb), RARB (gene 5915) (UniProt P10826). Nature of the experiment: ATG_RARb_TRANS: Attagene TRANS-FACTORIAL HepG2 Assay for human Retinoic Acid Receptor beta (AID 2283004; active = hit-call score of the fitted dose curve at least 0.9, where 1 is the maximum). The method, boiled down: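 HepG2, transient MRTU transfection, NR–Gal4 chimera, 24 h treatment; RT-PCR plus CE fluorescence detection of reporter mRNA; gain of signal vs DMSO.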

In experiment [8] the target is Nuclear receptor subfamily 1 group I member 2 (Homo sapiens) (UniProt O75469). Kind of experiment: ATG_PXR_TRANS: Attagene TRANS-FACTORIAL HepG2 Assay for human Pregnane X Receptor (PXR) (AID 2283008; active = hit-call score of the fitted dose curve at least 0.9, where 1 is the maximum). The method, boiled down:
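HepG2 transfected (FuGene 6) with GAL4-UAS reporter units + PXR-Gal4 chimera; dosed 24 h. Total RNA → oligo(dT) RT → PCR → 6-FAM primer extension → HpaI cut → CE. Gain-of-signal vs DMSO.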

For experiment [9], the target named is human Retinoic Acid Receptor gamma (RARg), RARG (gene 5916) (UniProt P13631). Nature of the experiment: ATG_RARg_TRANS: Attagene TRANS-FACTORIAL HepG2 Assay for human Retinoic Acid Receptor gamma (RARg) (AID 2283009; active = hit-call score of the fitted dose curve at least 0.9, where 1 is the maximum). Put shortly: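 Transactivation of exogenous RARg-Gal4 fusion measured as reporter transcript induction after 24 h in transfected HepG2 cells. RNA reverse-transcribed, amplified, fluorescently labeled and resolved by capillary electrophoresis; increase relative to DMSO.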
Chain of human Retinoic Acid Receptor gamma (RARg), RARG (gene 5916) (P13631 whole entry, looked up, the tested form may be a part): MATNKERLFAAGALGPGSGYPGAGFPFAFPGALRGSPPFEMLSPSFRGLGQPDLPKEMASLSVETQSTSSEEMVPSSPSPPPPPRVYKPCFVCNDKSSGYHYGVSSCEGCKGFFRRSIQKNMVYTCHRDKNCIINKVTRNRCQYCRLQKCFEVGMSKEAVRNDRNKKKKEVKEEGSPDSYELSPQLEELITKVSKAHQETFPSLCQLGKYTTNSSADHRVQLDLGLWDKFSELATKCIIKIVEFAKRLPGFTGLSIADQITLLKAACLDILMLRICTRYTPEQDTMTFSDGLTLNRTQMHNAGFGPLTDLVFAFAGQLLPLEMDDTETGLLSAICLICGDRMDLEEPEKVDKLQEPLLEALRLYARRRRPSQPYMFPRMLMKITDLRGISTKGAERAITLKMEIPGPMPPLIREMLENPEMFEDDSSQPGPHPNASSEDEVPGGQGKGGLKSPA

Experiment [10] is described as follows: BSK_3C_uPAR: BioMAP Diversity Plus: 3C Assay for Urokinase-type plasminogen activator receptor (uPAR) Biomarker Activity (AID 2282998). Conditions: BioMAP 3C HUVEC, uPAR biomarker ELISA; actives raise or lower the signal. Put shortly: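 HUVEC primary cells; 24 h post-dose; uPAR by ELISA; gain or loss of signal fitted bidirectionally vs DMSO baseline.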
Experiment [11] in a line: BSK_3C_VCAM1: BioMAP Diversity Plus: 3C Assay for Vascular cell adhesion molecule 1 (VCAM1) Biomarker Activity (AID 2282999). Conditions: BioMAP 3C HUVEC, VCAM1 ELISA, cytokine-stimulated; actives raise or lower the signal. The method, boiled down: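 HUVEC primary cells, 24 h compound exposure; VCAM-1 by ELISA; gain/loss of signal fitted bidirectionally vs DMSO baseline.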

The nature of experiment [12]: BSK_4H_Eotaxin3: BioMAP Diversity Plus: 4H Assay for Eotaxin 3 Biomarker Activity (AID 2283000).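 Also: CCL26 protein level quantified by ELISA in parallel with SRB cytotoxicity check.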 Conditions: primary human endothelial cells (HUVEC); actives raise or lower the signal. The method, boiled down:
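Endothelial primary cells (human umbilical vein) exposed to compound for 24 h. ELISA detection of Eotaxin-3.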

The target of experiment [13] is human Peroxisome Proliferator-activated Receptor alpha (PPARa), PPARA (gene 5465) (UniProt Q07869). Kind of experiment: ATG_PPARa_TRANS: Attagene TRANS-FACTORIAL HepG2 Assay for human Peroxisome Proliferator-activated Receptor alpha (PPARa) (AID 2283001; active = hit-call score of the fitted dose curve at least 0.9, where 1 is the maximum;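 as to AC50: potency for gain of reporter signal over DMSO so agonist or activator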). Put shortly: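 HepG2, transient MRTU transfection, 24 h treatment. RT-PCR → FAM labelling → capillary electrophoresis. Fit vs DMSO, positive direction.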
Chain of human Peroxisome Proliferator-activated Receptor alpha (PPARa), PPARA (gene 5465) (Q07869 whole entry, looked up): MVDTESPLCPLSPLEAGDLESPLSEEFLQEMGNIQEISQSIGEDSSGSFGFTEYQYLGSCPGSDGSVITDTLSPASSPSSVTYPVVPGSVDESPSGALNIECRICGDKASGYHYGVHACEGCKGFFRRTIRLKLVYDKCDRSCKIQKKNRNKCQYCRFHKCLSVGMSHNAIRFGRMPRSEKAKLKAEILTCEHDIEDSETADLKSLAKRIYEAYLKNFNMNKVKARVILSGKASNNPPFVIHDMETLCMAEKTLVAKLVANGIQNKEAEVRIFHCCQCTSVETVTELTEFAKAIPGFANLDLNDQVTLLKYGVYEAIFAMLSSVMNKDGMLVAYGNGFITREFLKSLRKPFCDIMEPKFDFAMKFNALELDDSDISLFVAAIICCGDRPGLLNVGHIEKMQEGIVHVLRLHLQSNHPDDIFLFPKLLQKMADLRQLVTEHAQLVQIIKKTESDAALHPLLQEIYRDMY

Read-out in experiment [14]: Intercellular Adhesion Molecule 1 (ICAM1), ICAM1 (gene 3383)
Kind of experiment: BSK_3C_ICAM1: BioMAP Diversity Plus: 3C Assay for Intercellular Adhesion Molecule 1 (ICAM1) Biomarker Activity (AID 2283003). The conditions noted are these: primary human endothelial cells (HUVEC); actives raise or lower the signal. Put shortly:
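ELISA readout of ICAM1 in human umbilical vein endothelial cells in the 3C system, taken 24 h post-dose. Gain or loss of signal versus DMSO was fitted in both directions, with SRB total-protein staining run in parallel.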

Experiment [15] can be described thus: BSK_3C_Proliferation: Cell Proliferation Assessment in the BioMAP Diversity Plus: 3C Assay (AID 2283006). The conditions noted are these: primary human endothelial cells (HUVEC). Put shortly: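 Proliferation as total protein: sulforhodamine B (0.1%) stain of TCA-fixed subconfluent human umbilical vein endothelial cells, absorbance 560 nm, 48 h after dosing. Activity fitted in both directions against DMSO baseline.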

Experiment [16] addresses human RAR-related Orphan Receptor gamma (RORg), RORC (gene 6097) (UniProt P51449). Kind of experiment: ATG_RORg_TRANS: Attagene TRANS-FACTORIAL HepG2 Assay for human RAR-related Orphan Receptor gamma (RORg) (AID 2283011; active = hit-call score of the fitted dose curve at least 0.9, where 1 is the maximum). Put shortly:
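Activity is scored as increase in GAL4-UAS reporter mRNA over DMSO, detected by fluorescent RT-PCR and capillary electrophoresis in HepG2 cells transiently expressing a RORg-Gal4 chimera, 24 h after dosing.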

Experiment [17] has as its target Cellular tumor antigen p53 (Homo sapiens) (UniProt P04637). Kind of experiment: ATG_p53_CIS: Attagene CIS-FACTORIAL HepG2 Assay for human p53 Transcription Factor (AID 2282994). The conditions noted are these: HepG2 p53 cis-element reporter, Attagene mRNA; actives raise or lower the signal. The method, boiled down:
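Steps: transfect HepG2 with multiplexed cis reporter constructs; dose chemicals 24 h; extract RNA, reverse-transcribe, PCR-amplify reporter sequences; FAM-label, HpaI-digest, resolve fragments by CE. Activity fitted both directions relative to DMSO.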

Experiment [18] deals with Retinoic acid receptor alpha (Homo sapiens) (UniProt P10276). Kind of experiment: ATG_RARa_TRANS: Attagene TRANS-FACTORIAL HepG2 Assay for human Retinoic Acid Receptor alpha (RARa) (AID 2283005; active = hit-call score of the fitted dose curve at least 0.9, where 1 is the maximum). The method, boiled down:
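HepG2 transiently transfected with multiplex GAL4-UAS reporter units including a human RARa–GAL4 chimera; 24 h compound exposure. Reporter mRNA quantified by RT-PCR, 6-FAM labeling and capillary electrophoresis; gain of signal versus DMSO.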

For experiment [19], the target named is human RAR-related Orphan Receptor beta (RORb), RORB (gene 6096) (UniProt Q92753). Nature of the experiment: ATG_RORb_TRANS: Attagene TRANS-FACTORIAL HepG2 Assay for human RAR-related Orphan Receptor beta (RORb) (AID 2283010; active = hit-call score of the fitted dose curve at least 0.9, where 1 is the maximum). Put shortly:
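Read-out is reporter mRNA induction, quantified by RT-PCR with fluorescent capillary electrophoresis, 24 h post-dose in transiently transfected HepG2 expressing exogenous NR-Gal4 chimera. Activity fitted upward versus DMSO.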

The target in experiment [20] is Peroxisome proliferator-activated receptor gamma (Homo sapiens) (UniProt P37231). Nature of the experiment: ATG_PPARg_TRANS: Attagene TRANS-FACTORIAL HepG2 Assay for human Peroxisome Proliferator-activated Receptor-gamma (PPARg) (AID 2283007; active = hit-call score of the fitted dose curve at least 0.9, where 1 is the maximum). The method, boiled down:
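Read-out: reporter mRNA induction, detected by fluorescence after RT-PCR and capillary electrophoresis. Transiently transfected human HepG2 liver cells carrying a chimeric NR-Gal4 construct were dosed for 24 h; activity was fitted upward relative to DMSO.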

Molecules are shown by their SMILES. Records with an inconclusive call do not appear. Activity calls are given as the source filed them. The calls were made as follows, unless noted: active = hit-call score of the fitted dose curve at least 0.9, where 1 is the maximum; inactive = score below 0.9.

The record followed here is PubChem BioAssay (EPA / NIEHS).

Chain of human Retinoic Acid Receptor beta (RARb), RARB (gene 5915) (P10826 whole entry, looked up, the tested form may be a part): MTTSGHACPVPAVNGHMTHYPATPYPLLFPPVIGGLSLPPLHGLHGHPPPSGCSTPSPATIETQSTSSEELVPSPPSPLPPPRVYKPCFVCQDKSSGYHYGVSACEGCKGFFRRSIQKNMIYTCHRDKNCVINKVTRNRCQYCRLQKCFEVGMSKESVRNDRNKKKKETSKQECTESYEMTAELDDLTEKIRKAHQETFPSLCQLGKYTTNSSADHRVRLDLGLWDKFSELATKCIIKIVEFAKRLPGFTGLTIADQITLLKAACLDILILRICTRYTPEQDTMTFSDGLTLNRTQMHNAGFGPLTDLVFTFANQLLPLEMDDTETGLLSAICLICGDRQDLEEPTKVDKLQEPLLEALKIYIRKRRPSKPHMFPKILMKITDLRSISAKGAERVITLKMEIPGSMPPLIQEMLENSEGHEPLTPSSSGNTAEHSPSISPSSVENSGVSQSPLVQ
Chain of human Peroxisome Proliferator-activated Receptor delta (PPARd), PPARD (gene 5467) (Q03181 whole entry, looked up, the tested form may be a part): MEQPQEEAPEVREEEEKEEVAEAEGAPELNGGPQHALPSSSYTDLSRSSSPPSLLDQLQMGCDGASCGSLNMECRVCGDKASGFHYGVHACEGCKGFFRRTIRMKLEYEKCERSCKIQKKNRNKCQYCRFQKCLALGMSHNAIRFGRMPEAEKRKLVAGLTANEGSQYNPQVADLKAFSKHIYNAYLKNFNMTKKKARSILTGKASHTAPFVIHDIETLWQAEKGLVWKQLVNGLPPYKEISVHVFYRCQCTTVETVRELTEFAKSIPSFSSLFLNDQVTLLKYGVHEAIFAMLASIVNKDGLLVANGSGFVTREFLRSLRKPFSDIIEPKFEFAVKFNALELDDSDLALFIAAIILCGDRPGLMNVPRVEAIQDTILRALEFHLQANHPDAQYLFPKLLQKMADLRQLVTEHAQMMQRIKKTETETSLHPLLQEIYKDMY
Chain of Retinoic acid receptor alpha (Homo sapiens) (P10276 whole entry, looked up, the tested form may be a part): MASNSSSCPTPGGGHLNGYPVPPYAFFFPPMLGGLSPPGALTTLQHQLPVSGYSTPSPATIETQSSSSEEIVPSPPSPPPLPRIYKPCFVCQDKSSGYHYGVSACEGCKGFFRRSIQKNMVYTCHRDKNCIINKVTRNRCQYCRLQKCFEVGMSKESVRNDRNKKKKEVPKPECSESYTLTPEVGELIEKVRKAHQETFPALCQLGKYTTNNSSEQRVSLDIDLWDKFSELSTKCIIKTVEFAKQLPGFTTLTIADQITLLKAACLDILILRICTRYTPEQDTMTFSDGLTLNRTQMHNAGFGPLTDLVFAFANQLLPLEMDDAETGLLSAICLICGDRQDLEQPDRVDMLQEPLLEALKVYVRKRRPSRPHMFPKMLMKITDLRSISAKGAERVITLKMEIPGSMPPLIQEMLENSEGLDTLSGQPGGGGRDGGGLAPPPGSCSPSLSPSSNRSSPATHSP
Chain of Cellular tumor antigen p53 (Homo sapiens) (P04637 whole entry, looked up, the tested form may be a part): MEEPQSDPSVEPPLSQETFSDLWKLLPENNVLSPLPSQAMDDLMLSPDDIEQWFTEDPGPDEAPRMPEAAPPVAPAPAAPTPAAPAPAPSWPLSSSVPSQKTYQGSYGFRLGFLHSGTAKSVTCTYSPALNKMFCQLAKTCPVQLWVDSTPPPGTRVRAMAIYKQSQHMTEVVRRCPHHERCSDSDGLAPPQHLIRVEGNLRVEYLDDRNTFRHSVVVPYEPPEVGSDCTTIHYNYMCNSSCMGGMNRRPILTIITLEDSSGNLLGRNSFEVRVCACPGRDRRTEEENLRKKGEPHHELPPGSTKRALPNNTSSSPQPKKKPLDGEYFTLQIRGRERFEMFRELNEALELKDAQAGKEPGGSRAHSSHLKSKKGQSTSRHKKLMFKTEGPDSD
Chain of Nuclear receptor subfamily 1 group I member 2 (Homo sapiens) (O75469 whole entry, looked up, the tested form may be a part): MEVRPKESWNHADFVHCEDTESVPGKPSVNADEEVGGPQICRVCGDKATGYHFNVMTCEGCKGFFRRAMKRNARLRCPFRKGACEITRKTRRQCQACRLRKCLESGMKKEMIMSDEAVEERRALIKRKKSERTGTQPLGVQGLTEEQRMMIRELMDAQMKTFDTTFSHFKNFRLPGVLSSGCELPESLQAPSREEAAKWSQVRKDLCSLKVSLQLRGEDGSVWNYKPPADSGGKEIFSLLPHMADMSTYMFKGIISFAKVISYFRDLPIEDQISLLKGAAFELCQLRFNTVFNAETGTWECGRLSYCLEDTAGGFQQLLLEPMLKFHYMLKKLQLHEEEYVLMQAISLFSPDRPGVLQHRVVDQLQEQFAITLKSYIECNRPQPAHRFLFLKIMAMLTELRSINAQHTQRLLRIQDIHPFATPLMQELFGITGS
Chain of human RAR-related Orphan Receptor gamma (RORg), RORC (gene 6097) (P51449 whole entry, looked up, the tested form may be a part): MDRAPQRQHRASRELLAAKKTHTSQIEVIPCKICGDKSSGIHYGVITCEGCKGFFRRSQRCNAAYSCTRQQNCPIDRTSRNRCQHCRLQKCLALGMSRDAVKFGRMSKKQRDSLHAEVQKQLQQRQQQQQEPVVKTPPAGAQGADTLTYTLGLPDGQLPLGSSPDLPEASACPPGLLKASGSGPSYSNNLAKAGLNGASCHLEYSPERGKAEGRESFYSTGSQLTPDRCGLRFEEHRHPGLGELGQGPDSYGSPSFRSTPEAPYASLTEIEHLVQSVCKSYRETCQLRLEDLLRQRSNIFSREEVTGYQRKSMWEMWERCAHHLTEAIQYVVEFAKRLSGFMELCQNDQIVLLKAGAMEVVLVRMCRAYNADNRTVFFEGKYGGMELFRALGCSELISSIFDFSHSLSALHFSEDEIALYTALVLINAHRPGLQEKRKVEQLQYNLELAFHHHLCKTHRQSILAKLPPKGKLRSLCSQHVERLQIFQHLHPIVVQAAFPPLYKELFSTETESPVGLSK
Chain of Myc proto-oncogene protein (Homo sapiens) (P01106 whole entry, looked up): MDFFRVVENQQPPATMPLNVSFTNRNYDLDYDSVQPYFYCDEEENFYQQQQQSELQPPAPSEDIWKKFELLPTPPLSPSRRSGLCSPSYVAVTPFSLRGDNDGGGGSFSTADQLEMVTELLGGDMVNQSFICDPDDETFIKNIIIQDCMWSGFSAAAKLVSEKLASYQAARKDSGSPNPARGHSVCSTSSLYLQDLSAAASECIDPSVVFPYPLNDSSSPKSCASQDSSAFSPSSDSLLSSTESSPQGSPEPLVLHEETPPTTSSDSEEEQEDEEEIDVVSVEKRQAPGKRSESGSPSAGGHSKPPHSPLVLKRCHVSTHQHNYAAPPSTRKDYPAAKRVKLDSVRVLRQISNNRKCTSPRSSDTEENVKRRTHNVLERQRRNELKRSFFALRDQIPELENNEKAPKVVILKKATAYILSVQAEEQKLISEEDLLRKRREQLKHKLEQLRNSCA
Chain of Peroxisome proliferator-activated receptor gamma (Homo sapiens) (P37231 whole entry, looked up, the tested form may be a part): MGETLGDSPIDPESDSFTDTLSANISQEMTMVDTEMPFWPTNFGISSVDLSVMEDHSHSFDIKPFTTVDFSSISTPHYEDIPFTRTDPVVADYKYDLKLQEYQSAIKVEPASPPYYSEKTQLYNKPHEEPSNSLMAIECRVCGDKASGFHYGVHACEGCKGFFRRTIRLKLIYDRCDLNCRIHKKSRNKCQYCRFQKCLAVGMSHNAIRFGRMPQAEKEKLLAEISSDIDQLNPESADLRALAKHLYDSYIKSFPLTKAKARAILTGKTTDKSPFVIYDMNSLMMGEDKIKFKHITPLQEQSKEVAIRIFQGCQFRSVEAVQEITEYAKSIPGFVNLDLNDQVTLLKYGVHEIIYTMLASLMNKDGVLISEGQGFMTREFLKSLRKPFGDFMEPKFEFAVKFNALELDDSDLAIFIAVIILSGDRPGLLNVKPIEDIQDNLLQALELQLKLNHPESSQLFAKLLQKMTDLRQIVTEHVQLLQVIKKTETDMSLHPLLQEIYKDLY

On to `COC=O`, for which the result in experiment [1], in experiment [2], in [3], in [4], in experiment [5] and in experiment [6] was inactive. Also, the compound was classed as inactive in [7], in experiment [8] and in [9].
In the case of `O=Nc1ccc(O)cc1`, the outcome in [1], in [2], in experiment [3], in experiment [4], in experiment [5] and in experiment [10] was inactive. Besides, the result in experiment [11], in experiment [12], in experiment [13], in experiment [14], in experiment [7] and in experiment [15] was inactive. The compound was called inactive in experiment [16].
Regarding `O=c1n(CCO)c(=O)n(CCO)c(=O)n1CCO`, the outcome in experiment [1], in experiment [2], in experiment [3], in experiment [4], in experiment [5] and in experiment [17] was inactive. Besides, the result in [7], in experiment [18], in experiment [9], in experiment [19] and in experiment [16] was inactive.
As to `COCCCOCCCOC`, the compound was called inactive in experiment [1], in experiment [2], in [3], in [4], in [5] and in experiment [13]. The compound was classed as inactive in experiment [6], in experiment [8] and in experiment [16].
As to `CN1C(=O)N(C)C(O)C1O` (stereo not given), the result in experiment [1], in experiment [2], in [3], in experiment [5], in experiment [17] and in experiment [10] was inactive. For the same compound, the result in experiment [11], in experiment [12], in [13], in experiment [14], in experiment [15] and in experiment [20] was inactive.
With `C=C[C@](C)(O)CC[C@@H]1[C@@]2(C)CCCC(C)(C)[C@@H]2CC[C@@]1(C)O`, the compound was called inactive in experiment [1], in [2], in experiment [3] and in experiment [17]. For the same compound, the AC50 in [4] was 6.58 µM (active); in experiment [8], 331 nM (active).
In the case of `Cc1cc(C)c(C)c(O)c1`, the compound was classed as inactive in experiment [1], in [2], in experiment [3], in [4], in [17] and in experiment [7]. For the same compound, the result in experiment [20] and in [8] was inactive.
Regarding `CN(C)c1ccc(N=Nc2ccccc2C(=O)O)cc1`, the outcome in [1], in experiment [2], in [3] and in [6] was inactive. Besides, the half-maximal activity concentration (AC50) was 23.3 µM (active) in experiment [5], 66.4 µM (active) in experiment [17] and 23.2 µM (active) in experiment [13].
For the compound `CCCCCCCCC(=O)OCC`, the result in [1], in experiment [2], in experiment [3], in [17], in experiment [13] and in experiment [7] was inactive. Besides, the result in [18], in [20], in experiment [8] and in experiment [9] was inactive. In addition, the AC50 in experiment [4] was 47.4 µM (active).
In the case of `O=CC1CC1`, the result in experiment [1], in experiment [2], in [3], in [4], in [17] and in experiment [6] was inactive. Moreover, the result in [18], in [9] and in experiment [16] was inactive.
As for `OCCc1ccncc1`, the result in [1], in experiment [2], in [3], in experiment [4], in experiment [5] and in experiment [7] was inactive. Moreover, the outcome in experiment [18], in [20] and in experiment [19] was inactive.
In the case of `CCC(=O)Oc1ccc(/C(CC)=C(\CC)c2ccc(OC(=O)CC)cc2)cc1`, the concentration at half-maximal activity (AC50) in [1] was 25.2 µM (active); in [3], 33.7 µM (active); in experiment [17] it was 27.9 µM (active); in [8], 4500 nM (active). In addition, the outcome in experiment [2], in [4] and in experiment [6] was inactive.
As to `CC/C=C\CCOC(=O)CCCCC`, the compound was classed as inactive in [1], in experiment [2], in experiment [3], in experiment [4], in [17] and in experiment [13]. The result in [7], in experiment [18] and in [8] was inactive.
